Measured values: PubChem BioAssay (EPA / NIEHS)
Active and inactive are the calls of the source. Rule for the calls: active = hit-call score of the fitted dose curve at least 0.9, where 1 is the maximum; inconclusive = response in the unintended direction; inactive = score below 0.9.

System: rat CYP3A1, gene 25642
Assay: NVS_ADME_rCYP3A1: NovaScreen (NVS) CYP450-related Enzyme Activity (ADME) Assay for rat CYP3A1 (AID 2283126)
Method: NVS_ADME_rCYP3A1 is a biochemical, single-readout assay that uses extracted gene-proteins in a cell-free assay. Measurements were taken 0.5 hour after chemical dosing in a 96-well plate.NVS_ADME_rCYP3A1 is one of one assay component(s) measured or calculated from the NVS_ADME_rCYP3A1 assay. It is designed to make measurements of enzyme activity, a form of enzyme reporter, as detected with fluorescence intensity signals by Fluorescence technology.Data from the assay component NVS_ADME_rCYP3A1 was analyzed into 1 assay endpoint. This assay endpoint, NVS_ADME_rCYP3A1, was analyzed in the positive analysis fitting direction relative to Acetonitrile as the negative control and baseline of activity. Using a type of enzyme reporter, loss-of-signal activity can be used to understand changes in the enzymatic activity as they relate to the gene Cyp3a23/3a1. Furthermore, this assay endpoint can be referred to as a primary readout, because this assay has produced multiple assay endpoints where this one serves a enzymatic activity function. To generalize the intended target to other relatable targets, this assay endpoint is annotated to the cyp intended target family, where the subfamily is xenobiotic metabolism.
Binding assays used specific radioligands (tritiated, iodinated) with non-radioactive competitive displacement ligands in agonist or antagonist protocols (as indicated) and various reference compounds and inhibitors to titrate specific binding to receptors and transporters. Most enzyme assays (CYPs, kinases, phosphatases, proteases, HDACs) used recombinant protein and specific substrates (fluorescence mostly, some colorimetric and radioactive) and inhibitors, followed by a biochemical separation of substrate and product. All assays for the biochemical HTS were initially run in duplicate at a single concentration (10 uM for CYP450 assays and 25 uM for all others). Assay-chemical combinations meeting a pre-defined threshold (e.g., 30% inhibition and other criteria defined below) were then run in singleton concentration-response format with maximum concentration of 20 uM for CYPs and 50 uM for all others. Each assay was run with positive and negative controls, and concurrent controls on every plate. The follow-up (secondary) screen tested active chemical-pairs in concentration series, as well as a few additional assays not tested in the primary screen, some selected negative inactives, and several cases re-run in the concentration series for confirmatory purposes.

Compound	AC50	outcome
CCOP(=O)(OCC)Oc1nc(Cl)c(Cl)cc1Cl	7.93 µM (active)	
COc1ccc(-c2ccccc2)cc1NNC(=O)OC(C)C	2.96 µM (active)	
CC1(C)CCC(=Cc2ccc(Cl)cc2)C1(O)Cn1cncn1 (stereo not drawn)	0.0126 µM (active)	
CC(C)NC(=O)N1CC(=O)N(c2cc(Cl)cc(Cl)c2)C1=O	2.27 µM (active)	
CO/N=C(/C1=NOCCO1)c1ccccc1Oc1ncnc(Oc2ccccc2Cl)c1F	0.705 µM (active)	
CC(C)(C)C(=O)C(Oc1ccc(Cl)cc1)n1cncn1 (stereo not drawn)	8.49 µM (active)	
Nc1cnn(-c2ccccc2)c(=O)c1Cl	7.35 µM (active)	
CCCCOCN(C(=O)CCl)c1c(CC)cccc1CC	10 µM (active)	
COCC(=O)N(c1c(C)cccc1C)C(C)C(=O)OC (stereo not drawn)	4.46 µM (active)	
C=CCOC(=O)C(C)(C)OC(=O)c1cc(-n2c(=O)cc(C(F)(F)F)n(C)c2=O)ccc1Cl	0.595 µM (active)	
CCN(CC)C(=O)C(C)Oc1cccc2ccccc12 (stereo not drawn)	4.43 µM (active)	
Cc1ccc(N=CN(C)C=Nc2ccc(C)cc2C)c(C)c1	4.8 µM (active)	
COP(=S)(OC)Oc1ccc([N+](=O)[O-])c(C)c1	8.22 µM (active)	
CCCCC(O)(Cn1cncn1)c1ccc(Cl)cc1Cl (stereo not drawn)	0.995 µM (active)	
Clc1nc(Cl)nc(Nc2ccccc2Cl)n1		inactive
CCCCC(C#N)(Cn1cncn1)c1ccc(Cl)cc1 (stereo not drawn)	3.82 µM (active)	
CC(C)N1C(=O)N(c2ccccc2)CSC1=NC(C)(C)C	5.84 µM (active)	
COC(=O)c1c(C(F)F)nc(C(F)(F)F)c(C2=NCCS2)c1CC(C)C	2.32 µM (active)	
COP(=S)(OC)SCn1nnc2ccccc2c1=O	3.02 µM (active)	
COc1cc(OC)nc(NC(=O)NS(=O)(=O)c2ncccc2OCC(F)(F)F)n1	5.87 µM (active)	
COC(=O)NC(=S)Nc1ccccc1NC(=S)NC(=O)OC	7.66 µM (active)	
CCNP(=S)(OC)O/C(C)=C/C(=O)OC(C)C (stereo not drawn)	1.93 µM (active)	
CCOP(=S)(OCC)Oc1nc(Cl)n(C(C)C)n1	3.46 µM (active)	
